Screens: PubChem BioAssay, National Center for Advancing Translational Sciences (NCATS)
Shown are actives, neighbours in structure and some others; about 4.7% of the full set was active somewhere.
D1 potentiator – enhances dopamine response at the human D1 receptor. P21728. HEK293 TREx D1 cells, calcium flux, dopamine EC20 potentiation. potentiation, % at 10 µM. actives 0.036% (n = 360,000). AID 504651; in the data active means potentiation above about 30%; further: 0% is about no effect
Target sequence (P21728 whole entry, looked up): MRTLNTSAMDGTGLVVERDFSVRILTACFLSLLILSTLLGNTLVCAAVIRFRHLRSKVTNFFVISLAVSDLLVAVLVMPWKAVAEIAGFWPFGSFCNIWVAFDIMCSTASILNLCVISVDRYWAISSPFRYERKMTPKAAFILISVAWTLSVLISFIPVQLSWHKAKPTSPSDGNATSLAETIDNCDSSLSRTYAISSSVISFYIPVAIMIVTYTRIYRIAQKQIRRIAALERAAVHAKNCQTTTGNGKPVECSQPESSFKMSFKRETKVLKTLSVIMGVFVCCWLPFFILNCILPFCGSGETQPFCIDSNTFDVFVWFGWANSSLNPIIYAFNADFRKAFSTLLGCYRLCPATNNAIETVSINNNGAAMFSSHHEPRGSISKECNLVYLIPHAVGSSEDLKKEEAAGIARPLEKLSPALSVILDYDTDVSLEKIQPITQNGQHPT
D1 antagonist – antagonists of human D1 dopamine receptor. P21728. HEK293 TREx D1 cells, calcium flux, dopamine EC80; stronger effect = lower value. activity change, negative = inhibition, % at 10 µM. actives 3.2% (n = 360,000). AID 504652; in the data active means activity change below about -30%; further: on the % scale 0 is the no-effect control and ±100 the full control effect
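HEK293 T-REx cells expressing inducible, force-coupled D1 receptor; no-wash Ca dye, 30–90 min RT. Cmpd → 180 s read at 1 Hz → EC80 DA → 180 s read.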
D1 agonist – human D1 receptor agonism | P21728 | HEK293 T-REx D1 cells, calcium flux, agonist mode | activation, % at 2 µM | actives 1% (n = 360,000); further: 0% is about no effect
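Inducible HEK293 T-REx D1 cells, force-coupled to calcium signalling, were plated at 4000 cells/well with tetracycline and held overnight at 30 C. After no-wash calcium dye loading, compound-evoked calcium rise over 180 s flagged agonists.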
TRHR ag – TRH receptor (human) agonism; AID 493084; actives 0.18% (n = 360,000); activation, % at 2 µM; P34981; TRHR cells, calcium flux fluo-8, FDSS agonist mode; further: 0% is about no effect
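Steps: seed TRHR cells overnight; add fluo-8 no-wash Ca dye, RT 30 min–1.5 h; record 10 s baseline; pin-transfer compounds; monitor fluorescence 1 cycle/s for the agonist window. Calcium increases flag candidate agonists.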
TRHR PAM – TRH receptor (human) allosteric enhancement; P34981; TRHR cells, fluo-8 calcium fluorescence, EC20 TRH enhancement; enhancement, % at 2 µM; actives 0.66% (n = 360,000); AID 493056; in the data active means enhancement above about 30%; further: 0% is about no effect
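Enhancer read-out: after compound pinning and an initial kinetic agonist-mode read, an EC20 of TRH (10 nM final) was injected and fluo-8 calcium signal (Ex 480/Em 530) followed at 1 s/cycle for 100 cycles in TRHR-expressing cells.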
Active calls of the source: *; . = not tested or not shown. Unless noted, no stated cut-off is given here; in the data, active means activation above about 30%; inactive means the rest.

SMILES | D1 potentiator | D1 antagonist | D1 agonist | TRHR ag | TRHR PAM
Cc1ccc(-c2onc(C)c2C)cc1S(=O)(=O)NCc1ccc(N(C)C)cc1 | -5 | -32* | 4 | -1 | -2
O=C(COc1ccccc1[N+](=O)[O-])Nc1cc(-c2nc3cc(Cl)ccc3o2)ccc1Cl | -2 | -45* | 0 | 1 | 1
O=C(c1ccc2c(c1)[nH]c(=S)n1c3ccccc3nc21)N1CCN(c2cccc(Cl)c2)CC1 | -10 | 12 | 3 | 0 | -1
Cc1ccccc1CC1CCN(CCCNC(=O)Nc2ccccc2)CC1 | -7 | -16 | 12 | 0 | 3
CC(=O)Nc1ccc(N(C(=O)c2ccco2)C(C(=O)NC2CCCC2)c2ccc(N3CCOCC3)cc2)cc1 (stereo not given) | -1 | 0 | 1 | 0 | 35*
Cc1ccc(OCC(=O)Nc2ccc3oc(=O)ccc3c2)c(C)c1 | -7 | -56* | 3 | 0 | 0
COc1ccc(N(CC(=O)N/N=C/c2ccc(-c3ccc([N+](=O)[O-])cc3)o2)S(=O)(=O)c2ccc(C)cc2)cc1Cl | 0 | 0 | 9 | 3 | -2
CCC(=O)N1c2ccccc2CC1C(=O)NCCCN1CCN(c2ccccc2)CC1 (stereo not given) | -1 | -6 | -1 | 0 | 0
CC(C)OC(=O)c1cccc(-c2ccc(C=O)o2)c1 | 11 | -1 | 1 | 0 | 36*
O=C(CCc1ccccc1)Nc1ccccc1[N+](=O)[O-] | -9 | -36* | 0 | -1 | 4
CCCNc1nc(NCc2ccccc2OC)c2cnn(C)c2n1 | 1 | -5 | -2 | -1 | 1
COc1ccc(CCNCC(O)COc2cccc(Br)c2)cc1 (stereo not given) | 5 | -1 | 30* | 4 | 0
CCC(C)Nc1nc2c(c(=O)n(C)c(=O)n2C)n1Cc1ccc(F)cc1 (stereo not given) | -21 | -85* | -1 | -2 | -4
COc1ccc(CCNc2ncnc3c2cnn3-c2ccc(F)cc2)cc1 | -4 | -38* | -2 | 0 | -8
CCNc1c(NS(=O)(=O)c2ccc(Br)s2)c(=O)oc2ccccc12 | -3 | -41* | -3 | 0 | 2
CN1CCN(C(=O)C2CCCN(S(=O)(=O)c3ccc(Br)cc3)C2)CC1 (stereo not given) | 3 | 15 | 4 | 1 | 7
Cc1cc(NC(=O)/C=C/c2ccc(F)cc2)n(-c2nc3ccccc3[nH]2)n1 | -8 | -36* | 5 | 1 | 5
CCc1ccccc1Nc1sc(C(=O)c2ccccc2)c(N)c1S(=O)(=O)c1ccccc1 | -1 | 6 | 13 | -2 | 4
CC(Oc1ccc(C#N)cc1)C(=O)c1ccc(F)c(F)c1 (stereo not given) | -5 | -35* | 12 | -1 | 12
CSc1ccc(CCNC(=O)Cn2ncc3c(=O)oc4ccccc4c32)cc1 | 5 | 6 | 11 | 0 | -3
CCOC(=O)c1[nH]cnc1C(=O)Nc1ccc(Cl)cc1 | -10 | 0 | 0 | 0 | 5
CN1CCCN(S(=O)(=O)c2cccc(C#N)c2)CC1 | -8 | -3 | 5 | -3 | -4
O=C1CC(c2ccc(F)cc2)c2c(c3ccccc3[nH]c2=O)O1 (stereo not given) | -5 | 21 | 0 | 0 | 0
CCC/C(=N\NC(=O)c1csc(C)c1C)c1cccs1 | -14 | 6 | 2 | 0 | 35*
CCOC(=O)c1c(C)c(C(=O)NCCc2ccc(OC)cc2)c(C)n1C | -6 | 5 | -1 | 0 | -6
SMILES | D1 potentiator | D1 antagonist | D1 agonist | TRHR ag | TRHR PAM
C#CCOCCOCCOCCNc1nc(N2CCN(C(=O)CCCCCCCCCCNC(=O)[C@H]([C@@H](C)CC)n3cc(CCCCCN)nn3)CC2)nc(N2CCN(C(=O)CCCCCCCCCCNC(=O)[C@H](CCCCN)n3cc(CCCC(=O)O)nn3)CC2)n1 | 26 | 60 | 35* | 2 | 0
Cc1cn2c(=O)cc(COC(=O)c3ccc(NC(=O)COc4ccc(C)c(C)c4)cc3)nc2s1 | 0 | -36* | 2 | 1 | -1
O=[N+]([O-])c1cc(C(F)(F)F)ccc1Sc1ccccn1 | -8 | 13 | -1 | 0 | -1
CC(C)(c1ccccc1)c1ccc(OCCn2cnc3ccccc3c2=O)cc1 | 6 | 5 | 33* | 9 | 2
Cc1cccc(CSc2nnc(-c3cccs3)n2Cc2ccco2)c1 | -9 | -36* | 9 | -2 | -5
CCCCNC(=O)C1CCCN(Cc2nc(-c3ccc(Cl)cc3)oc2C)C1 (stereo not given) | -4 | -30* | 7 | 0 | -5
O=C(COC(=O)Cc1ccccc1F)Nc1ccc2c(c1)OCO2 | -4 | -37* | 5 | -1 | -6
CNc1snc(C)c1C(=O)OCC(=O)N(C)Cc1ccccc1 | -7 | -43* | 14 | 0 | 11
O=C(NCc1ccccc1Cl)c1cc2ccccc2o1 | -3 | -33* | 34* | -2 | 9
Cc1ccccc1CS(=O)(=O)CCC(=O)NCCN1CCN(c2cccc(Cl)c2)CC1 | -7 | -32* | 11 | -1 | 4
COc1cc(S(=O)(=O)N2CCC(O)(c3cccc(C(F)(F)F)c3)CC2)ccc1-n1cnnn1 | -5 | -1 | 10 | 1 | -7
CCOC(=O)c1cc2c(=O)n3ccccc3nc2n(CC(C)C)c1=NC(=O)COc1ccc(Cl)cc1 | 0 | -39* | -1 | 0 | -3
Cc1ccc(N(C)C(=O)c2cc(S(=O)(=O)N3CCc4ccccc43)cn2C)cc1 | -17 | -29 | 2 | -1 | -7
Cc1ccccc1OCC(=O)OCC(=O)Nc1ncc(Cl)c(C)c1Cl | 6 | -9 | 4 | 0 | 1
COCCNc1ccc(-c2nc(-c3ccccn3)no2)cc1[N+](=O)[O-] | -1 | -20 | 1 | 0 | -1
Cc1ccc(N(CC(=O)N2CCOCC2)S(=O)(=O)c2ccccc2)cc1 | -10 | -6 | 1 | 1 | -8
